Assay results from the supplement of paper PMC12669032.
Unmarked numbers belong to inactive results.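 The calls were made as follows: active = AUC reduced over 20% with Padj below 0.05 in at least 2 of 3 replicates; inactive = otherwise.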

Tests used:
Roseburia intestinalis = assay: growth AUC relative to DMSO control (median of replicates) (fraction); higher = more growth (less inhibition), active = hit call of the paper; details: 20 µM; 24 h
Outline: (§1)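 Each value is the median of three biological replicates, grown on separate days, of a gut bacterial monoculture incubated anaerobically at 37 °C in mGAM with 20 µM compound (1% DMSO). Cultures started at OD600 0.05 and were read at OD600 hourly for 24 h, with the minimum OD set to 0. Area under the growth curve was normalised to the plate median of solvent-only wells, or to row and column medians on the industrial chemical plate.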

Streptococcus salivarius = assay: as above; details: 20 µM; 24 h
Outline: as §1

Row | SMILES | growth AUC (Roseburia intestinalis) | growth AUC (Streptococcus salivarius)
1 | COP(=S)(Oc1cc(Cl)c(Br)cc1Cl)c1ccccc1 (configuration not stated) | 1.04 | 1.05
2 | O=C(NC(=O)c1c(F)cccc1F)Nc1ccc(Cl)c(Oc2ncc(C(F)(F)F)cc2Cl)c1 | 1 | 1.02
3 | O=C(NC(=O)c1c(F)cccc1F)Nc1ccc(CO/N=C(\c2ccc(Cl)cc2)C2CC2)cc1 | 0.968 | 0.996
4 | C[C@H]1[C@H](c2ccc(Cl)cc2)SC(=O)N1C(=O)NC1CCCCC1 | 0.922 | 0.985
5 | COCCOC(=O)C(C#N)(C(=O)c1ccccc1C(F)(F)F)c1ccc(C(C)(C)C)cc1 (configuration not stated) | 1.02 | 0.917
6 | CS(=O)(=O)c1ccc(C(=O)C2C(=O)CCCC2=O)c([N+](=O)[O-])c1 | 0.976 | 1.03
7 | CCN(C(=O)n1nnn(-c2ccccc2Cl)c1=O)C1CCCCC1 | 0.938 | 0.971
8 | ClC1=C(Cl)C2(Cl)C3C4C=CC(C4)C3C1(Cl)C2(Cl)Cl (configuration not stated) | 0.987 | 0.995
9 | OC(Cc1ccccc1Cl)(Cn1cncn1)C1(Cl)CC1 (configuration not stated) | 1.05 | 0.998
10 | O=c1c2cc(F)ccc2nc(-n2cncn2)n1-c1ccc(Cl)cc1Cl | 0.975 | 1.02
11 | CCOP(=S)(OCC)SCSCC | 0.962 | 1.02
12 | C#CCC1=C(C)C(OC(=O)C2C(C=C(C)C)C2(C)C)CC1=O (configuration not stated) | 0.921 | 0.959
13 | N#Cc1nn(-c2c(Cl)cc(C(F)(F)F)cc2Cl)c(N)c1C(F)(F)F | 0.698 (active) | 0.539 (active)
14 | CC(C)=CC1C(C(=O)OCc2cccc(Oc3ccccc3)c2)C1(C)C (mixture of isomers) | 0.908 | 0.951
15 | CCCN(CC)CC1COC2(CCC(C(C)(C)C)CC2)O1 (configuration not stated) | 1.03 | 0.96
16 | Clc1cc(Cl)c(Cl)cc1Cl | 0.962 | 0.935
17 | CCNc1nc(NC(C)C(C)C)nc(SC)n1 (configuration not stated) | 1.04 | 0.97
18 | CCOP(=O)(Sc1ccccc1)Sc1ccccc1 | 0.946 | 0.948

Row | SMILES | growth AUC (Roseburia intestinalis) | growth AUC (Streptococcus salivarius)
19 | O=C1c2ccccc2C(=O)N1SC(Cl)(Cl)Cl | 0.99 | 1.01
20 | O=[N+]([O-])c1c(Cl)c(Cl)cc(Cl)c1Cl | 1.06 | 1
21 | CCC(C)(C)c1ccc(O)cc1 | 0.995 | 0.995
22 | CCOP(=O)(NC(C)C)Oc1ccc(S(C)=O)c(C)c1 (configuration not stated) | 1.05 | 1.05
23 | CCOP(=S)(OCC)Oc1ccc2c(C)c(Cl)c(=O)oc2c1 | 1.01 | 1
24 | COC(=O)NCc1cc(/C(C)=N\OCc2cccc(C)n2)ccc1Cl | 1.01 | 0.974
25 | CCNc1nc(Cl)nc(NC(C)(C)C)n1 | 0.955 | 0.986
26 | COP(=S)(OC)Oc1nc(Cl)c(Cl)cc1Cl | 1 | 1.02
27 | CC(C)N(C(=O)COc1nnc(C(F)(F)F)s1)c1ccc(F)cc1 | 1.01 | 0.949
28 | COP(=O)(NC(C)=O)SC (configuration not stated) | 1.01 | 1.01
29 | CC(=O)O.CCCCCCCCCCCCN=C(N)N | 0.805 | 1.03
30 | CC(C)C(C(=O)OC(C#N)c1cccc(Oc2ccccc2)c1)c1ccc(Cl)cc1 (configuration not stated) | 0.929 | 0.988
31 | COC(=O)C(C)N(C(=O)Cc1ccccc1)c1c(C)cccc1C (configuration not stated) | 0.975 | 0.96
32 | C[C@@H](Oc1ccc(Oc2nc3ccc(Cl)cc3o2)cc1)C(=O)O | 1.04 | 0.925
33 | O=C(O)c1cc(Cl)ccc1Cl | 0.993 | 1.01
34 | COC(=O)c1ccccc1S(=O)(=O)NC(=O)Nc1nc(C)cc(C)n1 | 0.944 | 0.982
35 | CC1=NNC(=O)N(/N=C/c2cccnc2)C1 | 1.01 | 1.04
36 | CC(C)(C)C(O)/C(=C/c1ccc(Cl)cc1Cl)n1cncn1 (mixture of isomers) | 0.929 | 0.945
